Assay outcomes deposited in PubChem by Broad Institute.
In the library only some 3.8% were active in any assay of this set; here they are far more common.
Wnt bcat act – activators of Wnt/beta-catenin signaling | Wnt/beta-catenin reporter cell assay, activator, plate reader | activation, % at 9.35 µM | 300,000 compounds, 1.2% hits | AID 743398; in the data active means activation above about 30%, passing the limit was not always enough; inconclusive means no clear call, values can overlap the other calls
esBAF inh – SWI/SNF esBAF complex inhibition. 350,000 compounds, 2% hits. reporter increase, % at 12.5 µM. mouse ES cells, Bmi1-luciferase knock-in reporter, 24 h; 100% = twice the neutral-well signal; in the data active means activation above about 40%; inconclusive means no clear call, values can overlap the other calls;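 further: a rise in the Bmi1 reporter signal indicates esBAF inhibition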
MITF TRPM1 HTS – activators of MITF-driven TRPM1 promoter activity in SK-MEL-5 cells; activation, % at 12.5 µM; 300,000 compounds, 0.75% hits; SK-MEL-5 TRPM1-promoter luciferase, 24 h; % of positive control, neutral wells = 0; AID 588334;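 active means mean activation of at least 80% with every replicate also reaching 80%; inconclusive means mean reaches 80% but some replicate falls short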
HSF1 inh – HSF1 inhibition; 300,000 compounds, 0.77% hits; activity change, negative = inhibition, % at 7.5 µM (by protocol); NIH3T3-HGL HSE-luciferase, MG132-induced, luminescence 8 h; hits give low values;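 active means more than half of replicate wells show activity change below -50%, luminescence cut by over half; inconclusive means some wells, but at most half, below -50%; inactive means no replicate well below -50%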;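 further: luciferase reports HSF-1 transcriptional activity via heat shock element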
HSF1 activator – increases HSF-1 driven luciferase reporter signal | activation, % at 9 µM | NIH3T3-HGL HSF-1 luciferase reporter, MG132, 8 h; 100% = twice DMSO control signal | 300,000 compounds, 1.7% hits;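 active means mean replicate activation of at least 50% with a set share of replicates each reaching 50%; inconclusive means only one of those two conditions met; inactive means mean below 50% and too few replicates reaching it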
Hits are given with their value; . = inactive; ? = inconclusive; / = not tested or not shown.

SMILES	Wnt bcat act	esBAF inh	MITF TRPM1 HTS	HSF1 inh	HSF1 activator
COc1cccc(-c2cc(C(=O)NC3CCCC3)no2)c1	/	/	.	.	.
CSc1ccc(-c2nnn(Cc3ccccn3)n2)cc1	.	51	.	.	77
CCSc1nnc(-c2ccc(OC)cc2)o1	/	.	.	.	.
CN1CCSc2ccc(C(=O)Nc3cccc(F)c3)cc21	.	50	.	.	160
COc1ccc(S(=O)(=O)N(C)C[C@@H]2Oc3ncc(C#CC4(O)CCCC4)cc3C(=O)N([C@@H](C)CO)C[C@@H]2C)cc1	/	.	/	/	/
C[C@H](CO)N1C[C@H](C)[C@@H](CN(C)C(=O)Cc2ccccn2)Oc2ncc(-c3ccccc3)cc2C1=O	/	.	/	/	/
Cc1ccc(Nc2nc(CSc3nnnn3-c3ccccc3)cs2)cc1	.	.	/	.	70.1
O=C(NCC[C@H]1CC[C@@H](NC(=O)C2CCCCC2)[C@@H](CO)O1)Nc1ccc(Cl)cc1	/	.	/	/	/
CC1Cc2ccccc2N1C(=O)COC(=O)/C=C/c1ccc(F)cc1 (stereo not given)	.	.	.	/	/
COc1ccc2oc(=O)c(C(=O)Nc3cccc(C)c3)cc2c1	.	77	.	.	?
O=C(O)C(Cc1ccccc1)N1C(=O)c2cccc3cccc(c23)C1=O (stereo not given)	.	/	.	.	.
COc1ccc(-c2nn(-c3ccccc3)cc2N)cc1	59	/	.	.	.
Cc1ccccc1-c1ccc([C@@H]2[C@@H](CO)N3CCCCN(C(=O)c4cccnc4)C[C@@H]23)cc1	/	.	/	/	/
COc1ccc(S(=O)(=O)Nc2ccccc2OC)cc1NC(=O)c1cc2ccccc2oc1=O	/	/	90	.	.
CNc1ncc(C(=O)c2ccc(Cl)c(Cl)c2)s1	/	77.1	/	.	.
Cc1ccccc1NC(=O)CNC(=O)c1ccc(C(F)(F)F)cc1	.	/	.	.	.
Cc1ccc(S(=O)(=O)Nc2cccc3c2O[C@@H](CN(C)C)[C@H](C)CN([C@@H](C)CO)C3=O)cc1	/	.	/	/	/
COc1ccccc1NC(=O)Nc1ccc(C(N)=O)cc1	.	/	.	.	.
CN(CCC#N)C(=O)CSc1ncnc2sc(-c3ccccc3)cc12	.	/	.	.	.
C(=C1/CCCC2=C1Nc1ncnn1C2c1ccccc1)/c1ccccc1 (stereo not given)	/	/	/	.	90
CC(C)c1ccc(S(=O)(=O)c2cn(Cc3ccc(F)cc3)c3cc4c(cc3c2=O)OCO4)cc1	/	/	/	.	.
Clc1ccc(COn2c(-c3ccc(Cl)cc3)nc3ccccc32)cc1	.	.	.	.	60
CC(CCl)n1c(=O)c2ccccc2n1S(C)(=O)=O (stereo not given)	.	/	/	/	/
S=C(Nc1ccccc1)Nc1nccs1	.	59.5	.	.	.
O=C(NCc1ccco1)c1cc(-c2cccc(Cl)c2)on1	/	/	.	.	.
SMILES	Wnt bcat act	esBAF inh	MITF TRPM1 HTS	HSF1 inh	HSF1 activator
O=C(Oc1cccc2cccnc12)c1ccc(Br)o1	.	.	.	.	66
C[C@@H]1CN([C@@H](C)CO)C(=O)CCCn2cc(nn2)CO[C@@H]1CN(C)C(=O)Nc1ccc(C(C)(C)C)cc1	/	.	/	/	/
Cc1ccc(NC(=O)O/N=C/c2ccc(N(C)C)cc2)cc1	.	56	.	.	.
COc1ccc(NC(=O)N[C@@H]2CC[C@H](CC(=O)NC3CCC3)O[C@@H]2CO)cc1	/	.	/	/	/
N#Cc1ccc(C(=O)NC2=NCCS2)cc1	.	48.0	.	.	.
Clc1ccc(-c2csc(Nc3ccccc3)[n+]2Cc2ccco2)c(Cl)c1	43	/	89	.	92
O=C(Nc1nc(-c2cccc(Br)c2)cs1)Oc1ccccc1	.	45	.	.	.
Cc1c(C#N)c(NC(=O)CCl)n(Cc2ccccc2)c1C	.	.	.	.	57
Fc1ccc(-c2csc(N3CCC(c4ccccc4)C3)n2)cc1 (stereo not given)	.	50.3	.	.	.
O=C(CN1CCOCC1)NCC[C@H]1CC[C@@H](NC(=O)c2ccccc2F)[C@@H](CO)O1	/	.	/	/	/
O=C(OCc1ccccc1)c1cccc(-c2nnc(-c3ccccc3)o2)c1	/	.	.	.	.
C[C@@H]1CCCCO[C@H](CN(C)C(=O)CCC(F)(F)F)[C@@H](C)CN([C@@H](C)CO)C(=O)c2cc(N(C)C)ccc2O1	/	.	/	/	/
CO[C@H]1CN(C)C(=O)c2ccc(NC(=O)C3CC3)cc2OC[C@@H](C)N(CCc2ccccc2)C[C@H]1C	/	.	/	/	/
Cc1ccccc1Nc1cc(C)c2c(O)cccc2n1	.	.	.	.	.
COC(=O)C[C@H]1C[C@@H]2c3cc(NS(=O)(=O)c4ccc(F)cc4)ccc3O[C@@H]2[C@@H](CO)O1	/	.	/	/	/
Cc1noc(C)c1S(=O)(=O)N(C)C[C@@H]1OCCCC[C@@H](C)Oc2ccc(NS(C)(=O)=O)cc2C(=O)N([C@@H](C)CO)C[C@@H]1C	/	.	/	/	/
CC(C)NC(=O)Nc1ccc2c(c1)CC(=O)N([C@@H](C)CO)C[C@H](C)[C@H](CN(C)S(=O)(=O)c1cccs1)O2	/	.	/	/	/
N#C/C(=C/c1ccc(O)c(O)c1)c1nc2ccccc2[nH]1	.	57	.	.	.
Cc1ccc(NC(=O)c2ccc(CSc3nccc(C)n3)cc2)cc1	/	.	.	.	.
O=C(COC(=O)c1n[nH]c2ccccc12)NC(=O)NC1CCCCC1	.	.	.	.	52
CC1CCCC(NC(=O)c2cccs2)C1C (stereo not given)	.	43	.	/	/
S=C(NCCc1ccccc1)N1CCN(Cc2ccc(Cl)c(Cl)c2)CC1	.	/	.	-62	.
COc1ccc(NC(=O)Nc2ccc3c(c2)C(=O)N([C@@H](C)CO)C[C@@H](C)[C@H](CN(C)S(=O)(=O)c2c(C)noc2C)OCCCC[C@H](C)O3)cc1	/	.	/	/	/
COc1ccccc1NC(=O)CN1CCN(CC(=O)Nc2ccc(F)cc2F)CC1	.	?	.	.	69
CO[C@@H]1CN(C)C(=O)c2cc(NS(C)(=O)=O)ccc2OC[C@H](C)N(CC2CCOCC2)C[C@H]1C	/	.	/	/	/
c1ccc(CCN2CCN(c3ncnc4c3cnn4-c3ccccc3)CC2)cc1	.	.	/	.	.
CNC(=O)Nc1ccc(C2SCCS2)cc1	.	/	/	.	.
